Screening data from PubChem BioAssay.
Giardia FBPA inh – Giardia lamblia aldolase inhibition | AID 2451 | purified Giardia FBPA | A8B2U2 | Potency, µM (highest dose often 59.6 µM), usual class: inhibitors | 0.71% of 290,000 active; further: nearly all actives have a fitted effect of over 55% in size
Target sequence (A8B2U2 whole entry, looked up): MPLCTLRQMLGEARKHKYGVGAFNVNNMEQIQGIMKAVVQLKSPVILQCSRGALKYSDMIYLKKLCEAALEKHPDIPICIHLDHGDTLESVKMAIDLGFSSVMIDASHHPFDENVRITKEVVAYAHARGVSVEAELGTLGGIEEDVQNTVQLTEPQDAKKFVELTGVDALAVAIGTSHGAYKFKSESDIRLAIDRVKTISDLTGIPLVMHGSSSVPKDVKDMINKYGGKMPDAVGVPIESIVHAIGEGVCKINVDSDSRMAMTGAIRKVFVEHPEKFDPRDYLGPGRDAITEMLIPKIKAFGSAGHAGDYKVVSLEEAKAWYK
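40 nM FBPA preincubated 10 min at RT with compound (up to 57.5 uM final), then substrate plus GAPDH/TPI/NAD/arsenate coupling and diaphorase/resazurin added. Fluorescence read after 20 min at RT, 525/598 nm.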
SARS PLpro yeast-1 – blocks SARS-CoV papain-like protease in a yeast assay. AID 485353. S. cerevisiae expressing SARS-CoV PLpro, growth rescue. 0.19% of 330,000 active. Potency, µM (series often up to 32.9 µM), most hits filed as activators; calls by dose curve; further: nearly all actives have a fitted effect of over 55% in size
AmpC inh no detg – blocks E. coli AmpC beta-lactamase in detergent-free assay | P00811 | AmpC nitrocefin hydrolysis, absorbance 480 nm, 0.0001% Triton | Potency, µM (top dose mostly 57.1 µM), hits mostly inhibitors | 0.52% of 330,000 active | AID 485341; further: nearly all actives have a fitted effect of over 20% in size
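AmpC (5.3 nM in the dispensed reagent) in 20 mM phosphate pH 7.0 with 0.01% (detergent screen) or 0.0001% Triton X-100 was preincubated with compounds for 15 min at room temperature. Nitrocefin was then added from an 800 uM solution, and hydrolysis was followed at 480 nm.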
AmpC detergent – AmpC beta-lactamase inhibition with detergent present. Potency, µM (highest dose often 114 µM), hits mostly inhibitors. AmpC hydrolysis of nitrocefin, absorbance 480 nm, 0.01% Triton. P00811. 0.041% of 370,000 active; further: nearly all actives have a fitted effect of over 25% in size
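AmpC (5.3 nM in the dispensed reagent) in 20 mM phosphate pH 7.0 with 0.01% (detergent screen) or 0.0001% Triton X-100 was preincubated with compounds for 15 min at room temperature. Nitrocefin was then added from an 800 uM solution, and hydrolysis was followed at 480 nm.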
SARS PLpro yeast-2 – Inhibits SARS-CoV PLP in yeast, hit validation; shares compounds with SARS PLpro yeast-1; yeast expressing SARS-CoV PLpro, growth phenotype rescue; calls only; 19% of 1,000 active; call rule not given here
Hits are given with their value; i = inactive; ? = inconclusive; nt = no result shown; + = active, no number; ! = not confirmed by another sample; [ ] = another dose, or the depositor's remark. In the library only some 1.1% were active in any assay of this set; here they are far more common. Unless noted, the call rests on the fitted dose curve; in most records, active means well fitted curve in the direction sought with a large enough effect; inconclusive means small, poorly fitted or top-dose-only effect, or another doubt; inactive means no such curve, though single readings can be large; an effect the other way counts as inactive or inconclusive.

SMILES	Giardia FBPA inh	SARS PLpro yeast-1	AmpC inh no detg	AmpC detergent	SARS PLpro yeast-2
O=c1cc(-c2ccccc2O)oc2cc(O)ccc12	i	nt	nt	nt	nt
CC(C)Nc1nc(NC(C)C)nc(OCCOC(=O)c2ccccc2)n1	i	?	i	i	i
O=C(Cc1ccccc1[N+](=O)[O-])NCc1ccc(Cl)cc1Cl	i	?	i	i	i
CCCCc1nc2c(c3c1C[C@H](C)OC3)CN(S(=O)(=O)c1ccc(NC(C)=O)cc1)CC2	i[12.9 µM]	nt	nt	nt	nt
CNC(=O)Oc1ccc2ncccc2c1	i	14µM	i	?	+
CCN1C[C@@H]2[C@@H]3C(=O)N(C)C(=O)[C@@H]3[C@](CC)(C(=O)OC)N2C1=NC	nt	3.5µM	i	nt	i
COc1nc(Nc2ccc(O)cc2)nc(OC(C(F)(F)F)C(F)(F)F)n1	i	i	i	i	nt
COc1cc2nc(CN3C(=O)c4ccccc4C3=O)oc(=O)c2cc1OC	i	22µM	i	?	i
Cc1cc(C(=O)OCC(=O)N2CC(=O)Nc3ccccc32)c(C)n1-c1ccc(F)cc1	i	4µM	i	i	?
Oc1ccc(COC2CCCC2)c2cccnc12	nt	i	i	?	nt
O=C(N/N=C/c1cc(Cl)ccc1O)c1ccc(Br)cc1	i	?	i	?	i
COC(=O)NC(c1cccc(C)c1)[C@@]1(C(=O)OC)CCCC1=O (some centres not stated)	i[12.9 µM]	nt	nt	nt	nt
Cc1c(C=O)c2ccccc2n1Cc1ccc([N+](=O)[O-])cc1	i	?	i	i	i
O=C(CSc1cccc[n+]1[O-])Nc1cccc(Oc2ccccc2)c1	i	?	i	i	i
CCOc1cccc(/C=N/Nc2ccc(S(=O)(=O)N(CC)CC)cn2)c1O	i	7.9µM	i	?	i
C[C@H]1Cc2c(-c3ccccc3)nc3c(c2CO1)CN(S(=O)(=O)c1ccc(C#N)cc1)CC3	i[12.9 µM]	nt	nt	nt	nt
NC(=NCCc1ccccc1)NS(=O)(=O)c1ccc(F)cc1	i	?	i	i	i
O=C(Cc1ccccc1[N+](=O)[O-])NCc1ccc(Cl)cc1	i	i	i	?	nt
CC(C)COc1ccc(C(=O)N2CCCCC2CCN2CCOCC2)cc1 (configuration not stated)	nt	nt	nt	i	nt
COc1ccc(Cn2c(O)c(/C=N/NC(=O)c3ccccc3O)c(=O)[nH]c2=O)cc1	?	10µM	i	i	i
CCOC(=O)Cc1c(C)nc(N)[nH]c1=O	i	i	i	i	nt
Cc1ccc(NC(=S)c2ccccc2)cc1	i	i	i	i	nt
CCCN(C(=O)c1cc2c(=O)oc3ccccc3c2s1)c1ccccc1C	nt	nt	nt	i	nt
O=C(COC(=O)/C=C/c1cccs1)Nc1nc(-c2ccccc2)cs1	i	14.1µM	i	i	+
Cc1ccncc1C(=O)O	i	nt	nt	nt	nt
SMILES	Giardia FBPA inh	SARS PLpro yeast-1	AmpC inh no detg	AmpC detergent	SARS PLpro yeast-2
CCOC(=O)Nc1ccc2c(c1)N(C(=O)N1CCN(C)CC1)c1ccccc1CC2	i	i	i	i	nt
Nc1nonc1-n1nnc(C(=O)N/N=C/c2cc(Br)ccc2O)c1CNc1ccccc1	nt	?	i	i	nt
C/C=C/c1ccc(OCCCNC(C)CC)c(OC)c1 (configuration not stated)	?	22.4µM	i	i	i
Cc1ccccc1CN1C(=O)C(O)(c2c[nH]c3ccccc23)c2cc(Cl)ccc21 (configuration not stated)	nt	nt	nt	i	nt
CCOC(=O)C1=C(CNCc2ccc(C)cc2)NC(=O)NC1c1cc(C)ccc1C (configuration not stated)	i	?	i	?	i
COc1ccc(Cn2c(O)c(/C=N/NC(=O)c3ccccc3)c(=O)[nH]c2=O)cc1	?	10µM	i	?	i
CCCCSc1nnc(-c2c[nH]c3ccccc23)n1C	i	i	i	i	nt
OC1OC[C@@H](O)[C@@H](O)[C@@H]1O (some centres not stated)	i	nt	nt	nt	nt
COc1cc(OC)cc(C(=O)NC(=S)Nc2cccnc2)c1	i	i	i	i	nt
COc1ccc(C)cc1NC(=O)CN(C)S(=O)(=O)c1cnc[nH]1	i	?	i	i	i
N#Cc1ccc(Oc2ccc(-c3cnc4ccccc4n3)cc2)cc1C#N	i	2µM	i	i	+
O=C(N/N=C/c1c(O)n(CCc2ccccc2)c(=O)[nH]c1=O)c1ccccc1O	?	2.2µM	i	i	?
O=C(CCN1CCN(C(c2ccccc2)c2ccccc2)CC1)N/N=C/c1ccc(O)cc1O	i	4.5µM	i	?	i
CCNC(=S)Nc1ccc(C)c(Cl)c1	i	?	i	i	+
CCOC(=O)c1c(NC(=O)C(C)Sc2cn(CCNC(=O)c3c(F)cccc3F)c3ccccc23)sc2c1CCC2 (configuration not stated)	nt	nt	nt	i	nt
COc1cccc(-c2ccc3ncnc(NCc4cccs4)c3c2)c1	i	7.1µM!	?	?	i
Cc1nc(NCc2ccccc2)c2nc(-c3ccccc3)n(CC(C)(C)CN(C)C)c2n1	i	nt	nt	nt	nt
NCC(=O)N[C@@H](CCCN=C(N)N)C(=O)NCC(=O)N[C@@H](CCC(=O)O)C(=O)N[C@@H](CO)C(=O)O	i	nt	nt	nt	nt
CC(C(=O)c1ccccc1)N1C(=O)c2ccccc2C1=O (configuration not stated)	i	?	i	i	i
COc1ccc(-c2csc(N(CCCN(C)C)C(=O)c3ccccc3C)n2)cc1	?	i	i	i	nt
CCCCOC(=O)Oc1ccc2c(=O)c(Oc3cc(C)cc(C)c3)coc2c1	i	?	i	?	i
CC1CCCC(C)N1C(=O)COC(=O)Cc1ccc(Cl)cc1 (configuration not stated)	i	i	i	i	nt
O=C(Cn1cnc([N+](=O)[O-])n1)N/N=C/c1cccc2ccccc12	i	?	i	i	i
COc1ccc(-c2coc3cc(O)ccc3c2=O)c(OC)c1O	i	nt	nt	nt	nt
O=C(N/N=C/c1c(O)n(Cc2ccccc2)c(=O)[nH]c1=O)c1ccccc1O	?	10µM	i	i	i
SMILES	Giardia FBPA inh	SARS PLpro yeast-1	AmpC inh no detg	AmpC detergent	SARS PLpro yeast-2
CNCCCN1c2ccccc2CCc2ccccc21	i	18µM	i	?	i
O=C(N/N=C/C=C/c1ccccc1[N+](=O)[O-])c1ccncc1	?	i	i	i	nt
CC1CCCC(C)N1NC(=S)Nc1ccc(OC(F)F)cc1 (configuration not stated)	i	?	i	?	+
O=C(N/N=C/c1c(O)n(Cc2ccc(F)cc2)c(=O)[nH]c1=O)c1ccccc1O	?	11µM	i	i	i
Brc1ccc(C2N3CCCN23)cc1 (configuration not stated)	i	18µM	i	i	?
CC12C(=O)N(c3ccccn3)C(=O)C1C1C=CC2C1 (configuration not stated)	i	i	i	i	nt
CC1CCC(NC(=O)c2cc(C3CC3)nn2-c2ccccc2)CC1 (configuration not stated)	nt	i	i	i	nt
CCOC(=O)c1ccc(-c2ccc(C3Nc4ccccc4C(=O)N3O)o2)cc1 (configuration not stated)	?	5µM	i	i	?
